The target in the assay is furin, P09958. The assay can be described thus: furin cleavage Z-score vs untreated control; higher = more cleavage, active = 3.5 or more, inactive = 1 or less, 8 variable residues between constant flanks. The essentials:
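Magnetic beads held 8-mer peptides by the N-terminus, each fused to a cDNA oligonucleotide, and purified furin was added for 7.5, 15 or 30 min. Released DNA was sequenced after PCR adapter tagging. The cleavage Z-score is the log count relative to furin-free reactions, lowess-adjusted and divided by median absolute deviation.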

The list shows a part of the results. The hit rate among all sequences tested is not known here.
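Note: purified furin at 1:10 enzyme:substrate in 50 mM HEPES pH 7.5.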

furin, P09958, sequence (P09958 whole entry, the tested form may be a part): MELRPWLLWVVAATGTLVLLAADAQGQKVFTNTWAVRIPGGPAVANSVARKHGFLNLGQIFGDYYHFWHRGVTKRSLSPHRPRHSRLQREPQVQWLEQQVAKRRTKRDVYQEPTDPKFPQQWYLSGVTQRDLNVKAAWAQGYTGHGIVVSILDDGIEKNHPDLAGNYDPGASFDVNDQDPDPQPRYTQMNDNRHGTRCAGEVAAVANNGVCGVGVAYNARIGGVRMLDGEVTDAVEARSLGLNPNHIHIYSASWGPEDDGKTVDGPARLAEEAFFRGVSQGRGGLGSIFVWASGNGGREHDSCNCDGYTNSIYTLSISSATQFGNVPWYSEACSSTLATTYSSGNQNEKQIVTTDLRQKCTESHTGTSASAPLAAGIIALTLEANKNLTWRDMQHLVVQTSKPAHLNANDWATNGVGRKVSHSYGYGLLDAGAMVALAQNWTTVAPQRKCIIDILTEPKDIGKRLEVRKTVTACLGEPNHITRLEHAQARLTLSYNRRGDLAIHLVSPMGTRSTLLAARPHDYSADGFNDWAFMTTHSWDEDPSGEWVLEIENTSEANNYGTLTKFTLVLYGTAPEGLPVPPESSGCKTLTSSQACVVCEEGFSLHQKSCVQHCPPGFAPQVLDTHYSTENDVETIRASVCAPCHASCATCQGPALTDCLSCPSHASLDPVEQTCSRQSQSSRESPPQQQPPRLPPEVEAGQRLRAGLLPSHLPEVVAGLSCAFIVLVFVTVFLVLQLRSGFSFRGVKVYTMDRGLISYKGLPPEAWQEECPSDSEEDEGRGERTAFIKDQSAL

For CAKCTTPCSGAGNASASA [HC1954], the “furin cleavage Z-score” value (7.5 min) was -0.367 (inactive), the “furin cleavage Z-score” value (15 min) was 0.0622 (inactive) and the “furin cleavage Z-score” value (30 min) is 0.776 (inactive).

For the sequence CAEVVTSTWKAGNASASA [HC2254], the “furin cleavage Z-score” value (7.5 min) is -0.33 (inactive), the “furin cleavage Z-score” value (15 min) was -0.194 (inactive) and the “furin cleavage Z-score” value (30 min) was found to be 1.09.

Take CAGVCCSMSYAGNASASA [HC1996]: the “furin cleavage Z-score” value was -0.333 (inactive) (7.5 min), -0.0583 (inactive) (15 min) and 0.735 (inactive) (30 min).

Take CARRMRRAGQAGNASASA [FS-2178]: the “furin cleavage Z-score” value is, setting by setting: (7.5 min) 3.82 (active); (15 min) 5.28 (active); (30 min) 6.43 (active).

As to CARRKRAKVEAGNASASA [FS-3051], the “furin cleavage Z-score” value is 2.74 (7.5 min), 5.28 (active) (15 min) and 7.03 (active) (30 min).

Take CALRKRSVDQAGNASASA [FS-1884]: the “furin cleavage Z-score” value is, setting by setting: (7.5 min) 6.21 (active); (15 min) 7.15 (active); (30 min) 6.93 (active).

CARRKRAVNPAGNASASA [FS-2294]: the “furin cleavage Z-score” value was 5.19 (active) (7.5 min), 3.83 (active) (15 min) and 4.64 (active) (30 min).

With CAQMYTNVDQAGNASASA [HC710], the “furin cleavage Z-score” value by setting is: (7.5 min) 0.349 (inactive); (15 min) -0.937 (inactive); (30 min) 0.488 (inactive).

In the case of CANWTRGERCAGNASASA [HC483], the “furin cleavage Z-score” value runs as follows: (7.5 min) 0.47 (inactive); (15 min) 1.14; (30 min) 0.279 (inactive).

Regarding CAFVVTSTWVAGNASASA [HC2147], the “furin cleavage Z-score” value is, setting by setting: (7.5 min) 0.62 (inactive); (15 min) 0.171 (inactive); (30 min) -0.5 (inactive).

For CAGENLYFQGAGNASASA [TV2], the “furin cleavage Z-score” value reads like this: (7.5 min) -1.7 (inactive); (15 min) -0.261 (inactive); (30 min) -0.768 (inactive).

For the sequence CAVVCCHMSYAGNASASA [HC109], the “furin cleavage Z-score” value reads like this: (7.5 min) 1.01; (15 min) -0.749 (inactive); (30 min) 0.554 (inactive).

For CAGAYMSKAHAGNASASA [HC793], the “furin cleavage Z-score” value reads like this: (7.5 min) -0.996 (inactive); (15 min) -1.61 (inactive); (30 min) -0.903 (inactive).

For the sequence CASTPCSHHLAGNASASA [HC2535], the “furin cleavage Z-score” value (7.5 min) was 0.275 (inactive), the “furin cleavage Z-score” value (15 min) was 0.419 (inactive) and the “furin cleavage Z-score” value (30 min) is -0.167 (inactive).

As to CARRKRSRKPAGNASASA [FS-1835], the “furin cleavage Z-score” value is 6.72 (active) (7.5 min), 6.37 (active) (15 min) and 6.82 (active) (30 min).

In the case of CAREDRFFCPAGNASASA [FS-2001], the “furin cleavage Z-score” value by setting is: (7.5 min) -0.0818 (inactive); (15 min) 0.295 (inactive); (30 min) -0.529 (inactive).

For the sequence CARRKRKEKQAGNASASA [FS-3231], the “furin cleavage Z-score” value by setting is: (7.5 min) -1.72 (inactive); (15 min) -1.54 (inactive); (30 min) 0.219 (inactive).

On to CARMKRSRCPAGNASASA [FS-2721], for which the “furin cleavage Z-score” value runs as follows: (7.5 min) 5.18 (active); (15 min) 7.21 (active); (30 min) 5.91 (active).

For CARMKRFRVDAGNASASA [FS-2719], the “furin cleavage Z-score” value is, setting by setting: (7.5 min) -0.757 (inactive); (15 min) 0.996 (inactive); (30 min) 1.75.

As to CARRKKARGPAGNASASA [FS-2776], the “furin cleavage Z-score” value is 0.453 (inactive) (7.5 min), -0.0472 (inactive) (15 min) and -0.48 (inactive) (30 min).

Regarding CARRKRYRNFAGNASASA [FS-1836], the “furin cleavage Z-score” value by setting is: (7.5 min) 1.23; (15 min) 0.582 (inactive); (30 min) 2.95.

As to CARRKRSVAQAGNASASA [FS-1919], the “furin cleavage Z-score” value (7.5 min) is 4.44 (active), the “furin cleavage Z-score” value (15 min) is 4.31 (active) and the “furin cleavage Z-score” value (30 min) was 4.11 (active).

In the case of CATPCTCGSSAGNASASA [HC721], the “furin cleavage Z-score” value (7.5 min) is -1.49 (inactive), the “furin cleavage Z-score” value (15 min) is -2.13 (inactive) and the “furin cleavage Z-score” value (30 min) is -1.32 (inactive).

As to CAEECSQHLPAGNASASA [HC1015], the “furin cleavage Z-score” value is, setting by setting: (7.5 min) 0.447 (inactive); (15 min) 0.0813 (inactive); (30 min) -0.935 (inactive).

As for CALRARKNRSAGNASASA [FS-942], the “furin cleavage Z-score” value reads like this: (7.5 min) 8.1 (active); (15 min) 8.12 (active); (30 min) 6.93 (active).

Consider CATTTRKNRSAGNASASA [FS-1498], for which the “furin cleavage Z-score” value (7.5 min) was 8.64 (active), the “furin cleavage Z-score” value (15 min) is 11 (active) and the “furin cleavage Z-score” value (30 min) was 7.73 (active).

Turning to CAPRARSRRSAGNASASA [FS-1053], the “furin cleavage Z-score” value reads like this: (7.5 min) 9.77 (active); (15 min) 10.8 (active); (30 min) 8.95 (active).

Take CATTTCSGSWAGNASASA [HC1878]: the “furin cleavage Z-score” value is -0.962 (inactive) (7.5 min), 0.367 (inactive) (15 min) and -0.313 (inactive) (30 min).

For the sequence CAPRARKNRSAGNASASA [FS-949], the “furin cleavage Z-score” value runs as follows: (7.5 min) 12.3 (active); (15 min) 12.6 (active); (30 min) 8.81 (active).

CAPRAAERRSAGNASASA [FS-74]: the “furin cleavage Z-score” value reads like this: (7.5 min) -1.2 (inactive); (15 min) -1.99 (inactive); (30 min) -1.56 (inactive).

For the sequence CALRAYMNTPAGNASASA [HC930], the “furin cleavage Z-score” value (7.5 min) is 0.0194 (inactive), the “furin cleavage Z-score” value (15 min) was -1.18 (inactive) and the “furin cleavage Z-score” value (30 min) was 0.0807 (inactive).

In the case of CAEEIRVNRSAGNASASA [FS-229], the “furin cleavage Z-score” value runs as follows: (7.5 min) 2.33; (15 min) 0.724 (inactive); (30 min) 1.69.

Values taken from the supplement of paper PMC3545927.
